In PubChem BioAssay (Tox21) one finds Potency data, which are given here for six compounds.

Several values for one entry are separate records, joined by “and”; a condition that tells them apart may be missing. Identical values can stand only once. Results filed as inconclusive are left out. Some structures have more than one record in an assay (separate samples or runs), and their calls can disagree. Activity calls are given as the source filed them. Unless noted, calls follow the shape of the dose curve; as a rule, active = well fitted curve in the direction sought with a large enough effect in the repeat runs; inconclusive = weak or mixed curves; inactive = no such curve, though single readings can be large; an effect the other way counts as inactive or inconclusive.

A short description of assay [1]: qHTS assay to identify small molecule antagonists of the thyroid receptor (TR) signaling pathway - cell viability counter screen (AID 743064). Also: nearly all actives have a fitted effect of over 50% in size. The procedure, abridged:
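Counter screen for cytotoxicity: compound plus T3 (1 nM final) on GH3.TRE-Luc cells, 23.5 h at 37 °C, then fluorescence viability readout with CellTiter-Fluor.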

Assay [2] can be described thus: qHTS assay to identify small molecule antagonists of the thyroid receptor (TR) signaling pathway (AID 743065). Also: nearly all actives have a fitted effect of over 55% in size. The procedure, abridged:
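GH3.TRE-Luc rat pituitary cells carrying two TR response elements driving luciferase were plated for 4 h, given compound plus 1 nM T3 (final), and incubated 23.5 h at 37 C. ONE-Glo luminescence measured reporter inhibition; CellTiter-Fluor fluorescence tracked cytotoxicity.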
For orientation: qHTS replaces the single test concentration by a dilution series.

For assay [3], the system named is thyroid hormone receptor (rat, GH3 cells). The experiment in a line: qHTS assay to identify small molecule agonists of the thyroid receptor (TR) signaling pathway (AID 743066; calls by dose curve).
For assay [4], the target named is Estrogen receptor (Homo sapiens) (UniProt P03372). Put plainly: qHTS assay to identify small molecule antagonists of the estrogen receptor alpha (ER-alpha) signaling pathway (AID 743069; active = well fitted curve in the direction sought with a large enough effect in the signal ratio in the repeat runs, not every such curve was filed as active; the % refers to the signal ratio). The procedure, abridged: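 Estradiol-stimulated ER-alpha-UAS-bla HEK293 cells, 18 hr compound exposure at 37C. LiveBLAzer B/G substrate, 2 hr RT, fluorescence read.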
Assay [5] is described as follows: qHTS assay to identify small molecule antagonists of the estrogen receptor alpha (ER-alpha) signaling pathway - cell viability counter screen (AID 743074; calls by dose curve;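 also: HEK293 cells carrying ER-alpha-UAS-bla reporter stimulated with 17beta-estradiol; nearly all actives have a fitted effect of over 45% in size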).
The target of assay [6] is Estrogen receptor (Homo sapiens) (UniProt P03372). The experiment in a line: qHTS assay to identify small molecule agonists of the estrogen receptor alpha (ER-alpha) signaling pathway (AID 743075; calls by dose curve;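 also: HEK293 GripTite cells with ER-alpha and UAS-driven beta-lactamase reporter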; also: potency is read from the fitted curve at half-maximal effect).
For assay [7] the target is unchanged. The experiment in a line: qHTS assay to identify small molecule agonists of the estrogen receptor alpha (ER-alpha) signaling pathway using the BG1 cell line (AID 743079). Also: nearly all actives have a fitted effect of over 20% in size. Also: potency is read from the fitted curve at half-maximal effect. Conditions: BG1Luc4E2 cells, ERE-luciferase agonist, 22 h; activation: at 70.3 µM (top of the series) unless noted.
A short description of assay [8]: qHTS assay to identify small molecule antagonists of the estrogen receptor alpha (ER-alpha) signaling pathway using the BG1 cell line (AID 743080; calls by dose curve;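 also: BG1 cells stimulated with 17beta-estradiol alongside compound; nearly all actives have a fitted effect of over 25% in size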). The procedure, abridged: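 Luminescence from a 4×ERE-luciferase reporter in BG1-Luc-4E2 cells served as read-out. Cells, pre-cultured 5 days in stripped-serum phenol-red-free medium, were exposed to compound with 17beta-estradiol co-stimulation for 21.5 h at 37 C.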

The nature of assay [9]: qHTS assay to identify small molecule antagonists of the estrogen receptor alpha (ER-alpha) signaling pathway using the BG1 cell line - cell viability counter screen (AID 743081).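 Also: compound given together with 17beta-estradiol as the ER stimulus; nearly all actives have a fitted effect of over 45% in size.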
Another assay has as its target Aromatase (Homo sapiens) (UniProt P11511). Put plainly: qHTS assay to identify aromatase inhibitors (AID 743083). Also: nearly all actives have a fitted effect of over 55% in size.
A short description of assay [10]: qHTS assay to identify aromatase inhibitors - cell viability counter screen (AID 743084).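 Also: cells stimulated with testosterone during compound exposure; nearly all actives have a fitted effect of over 55% in size.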
Assay [11] deals with Aryl hydrocarbon receptor (Homo sapiens) (UniProt P35869). Put plainly: qHTS assay to identify small molecule that activate the aryl hydrocarbon receptor (AhR) signaling pathway (AID 743085).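 Also: HG2L7.5c1 human HepG2 liver cells with stably integrated DRE-driven firefly reporter; nearly all actives have a fitted effect of over 15% in size.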 The procedure, abridged: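 Measured in HG2L7.5c1 cells: CellTiter-Fluor signal (30 min incubation, 37C) for viability, then luciferase luminescence (30 min, room temperature). Compound contact time was 24 h at 37C, following a 5 h pre-incubation.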

Assay [12] is described as follows: qHTS assay to identify small molecule that activate the aryl hydrocarbon receptor (AhR) signaling pathway - cell viability counter screen (AID 743086).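 Also: HepG2 liver cells carrying the AhR DRE luciferase reporter; nearly all actives have a fitted effect of over 45% in size.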 The procedure, abridged: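 HepG2-AhR-luc (HG2L7.5c1) cells, 4000/well, were preincubated 5 h at 37C, exposed to compound in qHTS format for 24 hr at 37C, then given CellTiter-Fluor for 30 min; viability was read as fluorescence in the reporter wells.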

For assay [13], the target named is Peroxisome proliferator-activated receptor gamma (Homo sapiens) (UniProt P37231). Put plainly: qHTS assay to identify small molecule agonists of the peroxisome proliferator-activated receptor gamma (PPARg) signaling pathway (AID 743094; active = well fitted activation curve with a large enough effect in the signal ratio in the repeat runs, not every such curve was filed as active; the % refers to the signal ratio). The procedure, abridged:
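Quantitative HTS agonist mode: stable HEK293H line with UAS-beta-lactamase reporter under PPARg control, 17 h compound exposure at 37C, fluorescence after 1 h FRET substrate loading at room temperature.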

For assay [14] the target is unchanged. Put plainly: qHTS assay to identify small molecule antagonists of the peroxisome proliferator-activated receptor gamma (PPARg) signaling pathway (AID 743191; calls by dose curve; also: nearly all actives have a fitted effect of over 30% in size). The procedure, abridged: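 GeneBLAzer PPARg UAS-bla HEK293H cells carrying a UAS-driven beta-lactamase reporter were plated at 3000 cells/well, preincubated 5 h at 37C, then given compound for 17 h at 37C; LiveBLAzer B/G FRET substrate was read after 1 h at room temperature.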

Assay [15] can be described thus: qHTS assay to identify small molecule antagonists of the peroxisome proliferator-activated receptor gamma (PPARg) signaling pathway - cell viability counter screen (AID 743194). Also: nearly all actives have a fitted effect of over 55% in size. The note with it: Potency: co-treated with 50 nM rosiglitazone unless noted. The procedure, abridged: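 PPARg-UAS-bla HEK293H cells were plated, rested 5 h at 37 C, then treated with compounds plus rosiglitazone (50 nM final) for 17 h at 37 C; viability was then read by CellTiter-Glo luminescence after 30 min at room temperature.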

Assay [16] can be described thus: qHTS assay for small molecule agonists of the antioxidant response element (ARE) signaling pathway (AID 743202; active = well fitted activation curve with a large enough effect in the signal ratio in the repeat runs, not every such curve was filed as active; the % refers to the signal ratio). A digest of the protocol: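 Compounds delivered in DMSO to ARE-bla HepG2 cells (2,000 cells/well, pre-incubated 5 h) and left 16 h at 37 C. LiveBLAzer B/G FRET substrate then added for 2 h at RT before fluorescence reading.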
Assay [17] can be described thus: qHTS assay for small molecule agonists of the antioxidant response element (ARE) signaling pathway - cell viability counter screen (AID 743203; calls by dose curve; also: nearly all actives have a fitted effect of over 55% in size). A digest of the protocol:
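Seeded at 2,000 cells/well, ARE-bla HepG2 cells were incubated 5 hrs before compound addition. After 16 hrs of treatment at 37C with 5% CO2, CellTiter-Glo reagent was added and luminescence read 30 min later.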

The nature of assay [18]: qHTS assay for small molecule activators of the heat shock response signaling pathway - cell viability counter screen (AID 743209). Also: nearly all actives have a fitted effect of over 50% in size. A digest of the protocol: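 First, HSE-bla HeLa cells were seeded at 1500 cells/well and kept overnight at 37 C. Next, compounds were pinned in and incubated 5 h. After the FRET substrate step, CellTiter-Glo was added and luminescence read 30 min later.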

The nature of assay [19]: qHTS assay for small molecule activators of the heat shock response signaling pathway (AID 743210; active = well fitted activation curve with a large enough effect in the signal ratio in the repeat runs, with a control signal flat, not every such curve was filed as active; the % refers to the signal ratio;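 also: HeLa cells with beta-lactamase reporter driven by heat shock elements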). A digest of the protocol:
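Reporter gene assay: HeLa cells stably bearing an HSE-bla construct, compound treatment 5 h at 37 C, LiveBLAzer substrate 2.5 h at RT, fluorescence intensity.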

Sequence of Peroxisome proliferator-activated receptor gamma (Homo sapiens) (P37231 whole entry, looked up): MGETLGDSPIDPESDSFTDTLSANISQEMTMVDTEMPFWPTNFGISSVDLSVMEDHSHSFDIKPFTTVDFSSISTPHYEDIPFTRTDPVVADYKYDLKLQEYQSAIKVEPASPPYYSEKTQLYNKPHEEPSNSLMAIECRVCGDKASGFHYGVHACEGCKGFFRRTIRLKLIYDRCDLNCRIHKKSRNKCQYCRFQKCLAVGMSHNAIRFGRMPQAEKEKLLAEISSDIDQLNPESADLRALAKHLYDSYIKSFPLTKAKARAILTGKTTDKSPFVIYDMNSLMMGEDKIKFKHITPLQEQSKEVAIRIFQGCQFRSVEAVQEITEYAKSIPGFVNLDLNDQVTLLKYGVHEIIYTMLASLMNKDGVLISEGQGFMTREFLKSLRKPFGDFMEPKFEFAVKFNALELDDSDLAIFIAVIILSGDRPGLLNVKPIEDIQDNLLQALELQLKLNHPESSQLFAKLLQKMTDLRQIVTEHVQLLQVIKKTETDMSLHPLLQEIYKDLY
Sequence of Estrogen receptor (Homo sapiens) (P03372 whole entry, looked up): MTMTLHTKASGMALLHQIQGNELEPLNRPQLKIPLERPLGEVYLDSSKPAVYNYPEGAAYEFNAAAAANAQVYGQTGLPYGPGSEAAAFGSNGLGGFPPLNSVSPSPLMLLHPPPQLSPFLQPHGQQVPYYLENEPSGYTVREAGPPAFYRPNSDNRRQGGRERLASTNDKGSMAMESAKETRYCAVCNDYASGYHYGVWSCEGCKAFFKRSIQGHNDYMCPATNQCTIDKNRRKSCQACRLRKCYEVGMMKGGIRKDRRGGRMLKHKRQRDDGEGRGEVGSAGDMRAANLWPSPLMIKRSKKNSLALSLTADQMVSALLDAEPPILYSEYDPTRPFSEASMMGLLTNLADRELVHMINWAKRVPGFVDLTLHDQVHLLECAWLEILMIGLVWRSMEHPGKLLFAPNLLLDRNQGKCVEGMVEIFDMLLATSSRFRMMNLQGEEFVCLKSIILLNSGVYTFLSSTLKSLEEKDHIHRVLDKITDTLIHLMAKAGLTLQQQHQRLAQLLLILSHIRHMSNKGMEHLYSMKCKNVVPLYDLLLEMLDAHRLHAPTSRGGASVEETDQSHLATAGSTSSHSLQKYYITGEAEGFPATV
Sequence of Aromatase (Homo sapiens) (P11511 whole entry, looked up): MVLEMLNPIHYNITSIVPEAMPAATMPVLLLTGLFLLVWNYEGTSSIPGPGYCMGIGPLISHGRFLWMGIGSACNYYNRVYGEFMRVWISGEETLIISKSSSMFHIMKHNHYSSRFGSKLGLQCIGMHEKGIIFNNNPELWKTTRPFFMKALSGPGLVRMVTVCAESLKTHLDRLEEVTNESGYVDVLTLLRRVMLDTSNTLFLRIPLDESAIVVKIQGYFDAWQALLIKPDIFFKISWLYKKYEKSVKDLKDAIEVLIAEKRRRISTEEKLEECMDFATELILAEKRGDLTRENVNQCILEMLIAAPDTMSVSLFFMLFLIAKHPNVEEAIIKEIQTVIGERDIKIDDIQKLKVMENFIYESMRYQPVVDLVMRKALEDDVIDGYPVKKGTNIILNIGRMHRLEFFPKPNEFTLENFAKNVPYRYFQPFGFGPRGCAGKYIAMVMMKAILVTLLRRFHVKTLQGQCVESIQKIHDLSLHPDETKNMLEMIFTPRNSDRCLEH
Sequence of Aryl hydrocarbon receptor (Homo sapiens) (P35869 whole entry, looked up): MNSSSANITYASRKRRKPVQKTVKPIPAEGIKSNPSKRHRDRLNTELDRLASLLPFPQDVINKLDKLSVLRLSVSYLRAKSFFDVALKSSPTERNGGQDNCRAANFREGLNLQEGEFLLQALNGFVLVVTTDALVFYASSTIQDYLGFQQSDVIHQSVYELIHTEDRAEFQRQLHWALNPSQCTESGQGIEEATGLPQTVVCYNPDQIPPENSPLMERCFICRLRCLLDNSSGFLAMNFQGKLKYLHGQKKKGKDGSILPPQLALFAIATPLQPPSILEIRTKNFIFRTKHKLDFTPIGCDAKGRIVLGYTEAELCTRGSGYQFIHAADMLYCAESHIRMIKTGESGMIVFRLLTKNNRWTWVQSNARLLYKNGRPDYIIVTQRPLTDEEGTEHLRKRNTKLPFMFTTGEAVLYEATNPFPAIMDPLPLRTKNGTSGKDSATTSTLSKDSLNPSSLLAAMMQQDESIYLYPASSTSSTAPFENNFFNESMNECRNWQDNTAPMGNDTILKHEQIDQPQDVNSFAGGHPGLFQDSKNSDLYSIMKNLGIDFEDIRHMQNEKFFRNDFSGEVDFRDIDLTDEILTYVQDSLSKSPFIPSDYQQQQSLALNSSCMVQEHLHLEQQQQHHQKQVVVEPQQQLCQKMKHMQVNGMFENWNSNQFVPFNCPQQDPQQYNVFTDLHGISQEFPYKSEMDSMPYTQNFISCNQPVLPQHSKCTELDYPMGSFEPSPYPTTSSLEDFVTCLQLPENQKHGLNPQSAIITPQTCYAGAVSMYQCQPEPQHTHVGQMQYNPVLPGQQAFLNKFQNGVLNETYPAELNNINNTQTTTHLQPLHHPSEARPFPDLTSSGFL

For the compound `CN(C)c1nc(=O)n(C2CCCCC2)c(=O)n1C`, the Potency result in assay [1], in [2], in [3], in [4], in assay [5] and in assay [6] was “inactive” throughout. Further, the Potency result (in [7]; in [8]; in [9]; in the assay with Aromatase (Homo sapiens); in assay [10]; in assay [11]) was “inactive” in each case. In addition, the Potency entry in assay [12], in assay [13], in [14], in assay [15], in assay [16] and in assay [17] was “inactive” in each case. Besides, the Potency result in assay [18] and in [19] was “inactive” throughout.
`CCOP(=S)(OCC)SCSC(C)(C)C`: the Potency entry in [1], in assay [2], in assay [3], in assay [4], in assay [5] and in assay [6] was “inactive” each time. For the same compound, the Potency result (in assay [7]; in [8]; in assay [9]; with Aromatase (Homo sapiens); in assay [10]; in assay [11]) was “inactive” each time. The Potency result in [12], in assay [13], in assay [14], in assay [15], in assay [16] and in assay [17] was “inactive” in each case. Further, the Potency entry in assay [18] and in [19] was “inactive” each time.
Regarding `CN(C)P(=O)(N(C)C)N(C)C`, the Potency entry in assay [1], in assay [2], in assay [3], in [4], in assay [5] and in [6] was “inactive” in each case. Besides, the Potency result (in assay [7]; in assay [8]; in assay [9]; with Aromatase (Homo sapiens); in assay [10]; in [11]) was “inactive” throughout. Moreover, the Potency result in [12], in [13], in assay [14], in assay [15], in assay [16] and in assay [17] was “inactive” in each case. The Potency result in assay [18] and in assay [19] was “inactive” in each case.
Take `CCCCCCCCCCCCCl`: the Potency entry in assay [1], in assay [2], in [3], in assay [4], in assay [5] and in [8] was “inactive” throughout. In addition, the Potency result (in assay [9]; with Aromatase (Homo sapiens); in [10]; in assay [11]; in assay [12]; in [13]) was “inactive” in each case. Besides, the Potency entry in assay [14], in assay [15], in assay [16], in [17], in assay [18] and in assay [19] was “inactive” in each case. For the same compound, the Potency is 54.2 µM [activator] (active) and inactive in assay [6]; 30.2 µM (active) and inactive in assay [7].
As for `CC(C)=CC1C(C(=O)OCc2cccc(Oc3ccccc3)c2)C1(C)C` (configuration not stated), the Potency entry in [1], in [2], in [3], in assay [4], in assay [5] and in assay [6] was “inactive” each time. Besides, the Potency result (in assay [7]; in assay [8]; in assay [9]; with Aromatase (Homo sapiens); in assay [10]; in assay [11]) was “inactive” in each case. The Potency result in [12], in assay [15], in assay [16], in assay [17], in [18] and in assay [19] was “inactive” throughout.
As for `c1ccc2c(c1)Nc1ccccc1S2`, the Potency result in assay [1], in assay [2], in assay [3], in [4], in assay [5] and in assay [6] was “inactive” throughout. Moreover, the Potency result (in [8]; in assay [9]; with Aromatase (Homo sapiens); in assay [10]; in assay [12]; in [13]) was “inactive” throughout. Besides, the Potency entry in assay [14], in assay [15], in [16], in [17], in [18] and in assay [19] was “inactive” in each case. Also, the Potency in assay [7] was 26.6 µM (active) and 38.6 µM (active).
